Test results taken from PubChem BioAssay (NCATS).
Results filed as inconclusive are left out. Activity calls are given as the source filed them. Unless noted, the call rests on the fitted dose curve; in most records, active means well fitted curve in the direction sought with a large enough effect; inconclusive means small, poorly fitted or top-dose-only effect, or another doubt; inactive means no such curve, though single readings can be large; an effect the other way counts as inactive or inconclusive.

Key:
[1] = Cytometry Cell-Based qHTS for Inhibitors of the mTORC1 Signaling Pathway in MEF cells (AID 2668);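 further: Tsc2-/- p53-/- mouse embryonic fibroblasts stably re-expressing wild-type Tsc2; percent cells positive for phospho-rpS6 Ser235/236 relative to propidium iodide stain; series mostly up to about 38 µM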
Summary of the method: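 Read-out: phospho-rpS6 Ser235/236 immunofluorescence normalized to propidium iodide intensity, scored as % active cells against a rapamycin (7.5 nM) threshold. Cells: Tsc2-/-, p53-/- MEFs stably expressing WT Tsc2, compound-treated 24 hrs at 37 degree Celsius.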

[2] = biological target: Ubiquitin carboxyl-terminal hydrolase 2 (Homo sapiens) (UniProt O75604); assay: qHTS Validation Assay for Inhibitors of Ubiquitin-specific Protease USP2a Using CHOP2 as the Reporter (AID 463106)
Summary of the method: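 Readout was coupled fluorescence (Ex 485/Em 531 nm), read 60 min after adding 25 nM final Ub-CHOP2 and 25 nM reporter substrate. Beforehand, 10 nM final USP2 core had 30 min at RT with compound in pH 8.0 buffer. Curves were fitted after normalization to NEM and flagged for artifacts using time-zero reads.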

[3] = biological target: DNA polymerase III PolC-type (Bacillus subtilis (strain 168)) (UniProt P13267); assay: qHTS Validation Assay for the Inhibitors of DNA Replication in Gram-Positive Bacteria (AID 485295);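 further: reconstituted holoenzyme with PolC plus beta clamp SSB and primase; PicoGreen fluorescence of double-stranded DNA made on primed circular M13 template; series mostly up to about 57 µM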
Summary of the method: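 PicoGreen fluorescence (ex 480–485/em 535–540 nm) reports dsDNA synthesized on ssM13Gori template with dNTPs/NTPs. Enzyme: holoenzyme rebuilt from purified PolC, beta subunit, SSB and primase. Compound preincubated before substrate addition; RT throughout.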

[4] = biological target: Tumor susceptibility gene 101 protein (Homo sapiens) (UniProt Q99816); assay: qHTS Validation Assay for Iinhibitors of HIV-1 Budding by Blocking the Interaction of PTAP/TSG101 (AID 485342; calls by dose curve)
Summary of the method: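 FP read-out: FITC-PTAP peptide, 50 nM final, binding Tsg101 binding domain, 10 uM final; 20 min r.t.; 10 mM HEPES pH 7.5, 0.15 M NaCl, 0.01% Tween 20, 3 mM EDTA, 0.1 mM TCEP.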

[5] = qHTS Validation Assay to Find Inhibitors of Chronic Active B-Cell Receptor Signaling (AID 485345; active means well fitted curve in the direction sought with a large enough effect in the main read-out, with a control signal flat, not every such curve was filed as active)
Summary of the method: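 Read-out: ratio of filter-corrected green (IkappaBalpha fusion) to red (native) luciferase signal in doxycycline-induced TMD8 cells after 4 h at 37C. Titration spanned 46 uM–3 nM; Data were normalised to basal cells and 10 uM MG-132 wells.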

[6] = biological target: Beta-2 adrenergic receptor (Homo sapiens) (UniProt P07550); assay: qHTS validation assay of beta-arrestin-biased ligands of beta2-adrenergic receptor (AID 485366)
Summary of the method: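 Agonist activity is measured as luciferase luminescence downstream of beta-arrestin recruitment to recombinant beta2-AR in Tango cells. Exposure lasts 18 hr at 37 degrees C, and curves are categorized by r2, response size and activity.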

[7] = biological target: Thioredoxin reductase 1, cytoplasmic (Rattus norvegicus) (UniProt O89049); assay: qHTS Assay for Substrates of Mammalian Selenoprotein Thioredoxin Reductase 1 (TrxR1) (AID 488772);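 further: series mostly up to about 57 µM; a drop in NADPH fluorescence below the no-compound background marks a TrxR1 substrate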
Summary of the method: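 In this dual-purpose format, potential substrates are identified from the first fluorescence read after selenite addition, not from the 8-minute delta. Rat enzyme is preincubated with NADPH and then with compound at ~22 deg C.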

[8] = biological target: Thioredoxin reductase 1, cytoplasmic (Rattus norvegicus) (UniProt O89049); assay: qHTS Assay for Inhibitors of Mammalian Selenoprotein Thioredoxin Reductase 1 (TrxR1) (AID 488773); settings: Potency: inhibition;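 further: drop in NADPH fluorescence over an 8 min run after selenite addition; series mostly up to about 57 µM; nearly all actives have a fitted effect of over 40% in size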
Summary of the method: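 Inhibition is scored from the loss of NADPH fluorescence between first and last reads of an 8-min kinetic run. Selenite (400 uM) was the substrate, added after 15 min compound preincubation at room temperature.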

[9] = biological target: Flap endonuclease 1 (Homo sapiens) (UniProt P39748); assay: qHTS Validation Assay for the Inhibitors of Human Flap endonuclease 1 (FEN1) (AID 488816)
Summary of the method: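 qHTS format: compounds and 10 nM FEN1 incubated 15 min at room temperature before adding 50 nM substrate. Cleavage followed by reads at 0 and 15 min; normalized data fitted to a four-parameter Hill curve.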

[10] = biological target: M-phase phosphoprotein 8 (Homo sapiens) (UniProt Q99549); assay: qHTS Validation Assay for Inhibitors for MPP8 Chromodomain Interactions with Methylated Histone Tails (AID 488949);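 further: AlphaScreen signal from MPP8 chromodomain bound to biotinylated H3K9me3 peptide; top concentration of the series differs between compounds; nearly all actives have a fitted effect of over 55% in size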
Summary of the method: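 AlphaScreen read-out: streptavidin donor and nickel chelate acceptor beads (final 10 ug/mL), 30 min in the dark at RT. Complex of 50 nM MPP8 and 50 nM b-H3(1-18)K9me3 peptide had been exposed to compounds for 30 min beforehand.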

[11] = biological target: Chromobox protein homolog 1 (Homo sapiens) (UniProt P83916); assay: qHTS Validation Assay for Inhibitors of HP1-beta Chromodomain Interactions with Methylated Histone Tails (AID 488953);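 further: loss of AlphaScreen luminescence from HP1-beta binding biotinylated H3K9me3 peptide; series mostly up to about 110 µM; nearly all actives have a fitted effect of over 50% in size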
Summary of the method: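 AlphaScreen proximity readout: streptavidin donor and Ni-chelate acceptor beads, 10 ug/mL final, 30 min dark, RT. Complex of 50 nM HP1-beta and 50 nM b-H3(1-18)K9me3 formed 30 min, then compound-treated 30 min; PBS pH 7.4/0.01% Tween-20.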

[12] = biological target: Methanococcus maripaludis chaperonin (MmCpn) (UniProt Q6LX38); assay: High-Throughput Screening for Modulators of Cytosolic Chaperonin Activity: MmCpn Primary Screen (AID 488978);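 further: 50 nM MmCpn enzyme hydrolysing 30 µM ATP at 37 °C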
Summary of the method: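 ADP formation read by HTRF Transcreener, 665/590 nm emission after 320 nm excitation. Enzyme: archaeal chaperonin at 50 nM final; substrate ATP 30 uM final; 10 min, 37C, after 5 min compound preincubation at RT.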

[13] = biological target: D(1A) dopamine receptor (Homo sapiens) (UniProt P21728); assay: HTS Assay for Allosteric Agonists of the Human D1 Dopamine Receptor: Primary Screen for Agonists (AID 488981)
Summary of the method: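 Calcium flux in an inducible, force-coupled HEK293 Trex D1 line (overnight at 30 C): agonist mode is the 180 s kinetic read after compound; potentiator mode is the following 180 s read after dopamine at EC20.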

[14] = Validation screen for small molecules that induce DNA re-replication in MCF 10A normal breast cells (AID 463097); further: nearly all actives have a fitted effect of over 60% in size
Summary of the method: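 250 MCF 10A cells/well; compound pin-transferred; 48 hr, 37 C, 5% CO2; Hoechst 40 min; imaged 405/500-530 nm. Hits = more high-intensity nuclei.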

[15] = biological target: ATP-dependent 6-phosphofructokinase (Trypanosoma brucei brucei) (UniProt O15648); assay: qHTS Validation Assay to Find Inhibitors of T. brucei phosphofructokinase (AID 485368)
Summary of the method: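 Inhibition derived from concentration-response curves of luminescence, ranked by r2, response size and curve class; the underlying reaction used 1.25 nM PFK, 0.1 mM ATP and 0.5 mM F6P, 45 min, room temperature.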

[16] = Quantitative high throughput screen for delayed death inhibitors of the malarial parasite plastid, 96 hour incubation (AID 488745);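 further: luciferase-expressing P. falciparum in erythrocytes at 2% hematocrit and 0.1% parasitemia; series mostly up to about 29 µM; nearly all actives have a fitted effect of over 70% in size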
Summary of the method: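 Luciferase-expressing P. falciparum, infected RBCs 2% Hct/0.1% parasitemia (final); 96 h cpd exposure, 37 C, 5% CO2; RPMI 1640 + 0.5% Albumax, bicarbonate, gentamycin. Readout: luminescence loss = growth inhibition.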

[17] = biological target: Thyrotropin receptor (Homo sapiens) (UniProt P16473); assay: qHTS Assay for Antagonists of the Thyroid Stimulating Hormone Receptor (AID 488980); further: series mostly up to about 58 µM
Summary of the method: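 TSHR-HEK293 cells; 70 uM RO 20-1724 PDE inhibitor; compound + EC80 TSH (4 nM final); anti-cAMP cryptate antibody/cAMP-d2 in lysis buffer, 30 min RT; HTRF 665/620 nm read.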

[18] = Quantitative high throughput screen for delayed death inhibitors of the malarial parasite plastid, 48 hour incubation (AID 488752); further: nearly all actives have a fitted effect of over 65% in size
Summary of the method: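 Luciferase-expressing P. falciparum in RBCs, 2% Hct, 0.1% parasitemia final; RPMI 1640 + 0.5% Albumax; 48 h, 37 C, 5% CO2; luminescence readout, signal drop = growth inhibition.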

[19] = biological target: Transient receptor potential cation channel subfamily V member 1 (Homo sapiens) (UniProt Q8NER1); assay: HTS Assay for Compounds that Act as Enhancers of the Vanilloid Receptor 1 (AID 488979)
Summary of the method: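 Calcium influx kinetics via Fluo-8 (480/520 nm) in TRPV1-expressing cells, 2000/well cultured overnight at 35.5C. Compound-alone read 3 min (agonist phase), followed by EC20 capsaicin challenge for 2 min (enhancer phase).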

Measured: Potency

Sequence of Tumor susceptibility gene 101 protein (Homo sapiens) (Q99816 whole entry, looked up, the tested form may be a part): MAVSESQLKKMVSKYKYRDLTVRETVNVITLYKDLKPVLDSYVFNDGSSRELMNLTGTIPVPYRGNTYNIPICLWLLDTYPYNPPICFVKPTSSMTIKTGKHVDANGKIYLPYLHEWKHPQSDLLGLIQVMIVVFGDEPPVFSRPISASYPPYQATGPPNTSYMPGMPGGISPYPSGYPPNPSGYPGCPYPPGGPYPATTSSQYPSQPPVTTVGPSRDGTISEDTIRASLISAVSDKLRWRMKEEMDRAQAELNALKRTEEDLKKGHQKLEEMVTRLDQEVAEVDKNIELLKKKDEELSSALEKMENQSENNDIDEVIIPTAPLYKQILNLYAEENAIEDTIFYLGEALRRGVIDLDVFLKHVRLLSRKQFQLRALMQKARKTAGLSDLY
Sequence of DNA polymerase III PolC-type (Bacillus subtilis (strain 168)) (P13267 whole entry, looked up): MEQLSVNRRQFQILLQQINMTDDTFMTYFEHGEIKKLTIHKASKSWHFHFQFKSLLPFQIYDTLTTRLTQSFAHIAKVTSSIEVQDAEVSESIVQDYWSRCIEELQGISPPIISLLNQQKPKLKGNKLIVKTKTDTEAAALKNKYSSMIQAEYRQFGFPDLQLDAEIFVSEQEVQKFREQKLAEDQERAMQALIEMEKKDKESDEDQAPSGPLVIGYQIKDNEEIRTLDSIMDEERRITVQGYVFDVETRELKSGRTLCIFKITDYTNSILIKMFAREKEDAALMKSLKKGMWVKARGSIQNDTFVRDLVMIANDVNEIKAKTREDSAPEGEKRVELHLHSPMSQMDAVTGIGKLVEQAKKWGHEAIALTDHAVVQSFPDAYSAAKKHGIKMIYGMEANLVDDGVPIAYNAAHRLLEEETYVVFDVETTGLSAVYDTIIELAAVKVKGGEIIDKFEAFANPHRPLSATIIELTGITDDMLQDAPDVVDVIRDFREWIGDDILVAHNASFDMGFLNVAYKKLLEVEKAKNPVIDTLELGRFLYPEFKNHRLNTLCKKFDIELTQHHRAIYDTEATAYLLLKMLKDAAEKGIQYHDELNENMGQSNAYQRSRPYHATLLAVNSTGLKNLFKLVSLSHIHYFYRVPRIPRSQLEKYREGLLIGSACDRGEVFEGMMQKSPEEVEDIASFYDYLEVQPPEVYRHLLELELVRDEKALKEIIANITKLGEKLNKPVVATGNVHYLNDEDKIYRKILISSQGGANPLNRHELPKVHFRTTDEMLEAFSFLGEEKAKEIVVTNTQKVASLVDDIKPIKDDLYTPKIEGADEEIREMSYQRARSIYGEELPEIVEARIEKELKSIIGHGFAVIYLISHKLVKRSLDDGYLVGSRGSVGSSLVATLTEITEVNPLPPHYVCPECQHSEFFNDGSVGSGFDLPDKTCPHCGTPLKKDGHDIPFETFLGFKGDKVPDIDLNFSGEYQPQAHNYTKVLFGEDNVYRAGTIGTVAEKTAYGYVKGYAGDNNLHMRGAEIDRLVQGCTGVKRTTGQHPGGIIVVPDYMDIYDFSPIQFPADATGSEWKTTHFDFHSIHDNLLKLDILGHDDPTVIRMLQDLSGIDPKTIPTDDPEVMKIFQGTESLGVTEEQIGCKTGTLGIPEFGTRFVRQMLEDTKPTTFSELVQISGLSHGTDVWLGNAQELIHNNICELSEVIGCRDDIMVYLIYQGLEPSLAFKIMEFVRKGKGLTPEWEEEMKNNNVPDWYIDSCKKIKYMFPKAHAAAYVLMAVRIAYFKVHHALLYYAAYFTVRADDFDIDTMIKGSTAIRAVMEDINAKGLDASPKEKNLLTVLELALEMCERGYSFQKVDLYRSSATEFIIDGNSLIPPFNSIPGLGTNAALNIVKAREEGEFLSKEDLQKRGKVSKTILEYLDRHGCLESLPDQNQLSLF
Sequence of Flap endonuclease 1 (Homo sapiens) (P39748 whole entry, looked up): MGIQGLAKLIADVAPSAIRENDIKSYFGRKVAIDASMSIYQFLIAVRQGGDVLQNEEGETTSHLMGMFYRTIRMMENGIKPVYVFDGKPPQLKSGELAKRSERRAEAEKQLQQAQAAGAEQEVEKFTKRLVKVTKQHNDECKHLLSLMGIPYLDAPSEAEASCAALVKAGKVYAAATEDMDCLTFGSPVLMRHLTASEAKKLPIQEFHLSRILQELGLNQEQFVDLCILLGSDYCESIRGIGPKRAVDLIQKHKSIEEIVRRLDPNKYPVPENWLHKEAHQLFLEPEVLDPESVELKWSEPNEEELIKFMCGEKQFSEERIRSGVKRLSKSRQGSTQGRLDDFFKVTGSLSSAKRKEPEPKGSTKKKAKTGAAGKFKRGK
Sequence of M-phase phosphoprotein 8 (Homo sapiens) (Q99549 whole entry, looked up): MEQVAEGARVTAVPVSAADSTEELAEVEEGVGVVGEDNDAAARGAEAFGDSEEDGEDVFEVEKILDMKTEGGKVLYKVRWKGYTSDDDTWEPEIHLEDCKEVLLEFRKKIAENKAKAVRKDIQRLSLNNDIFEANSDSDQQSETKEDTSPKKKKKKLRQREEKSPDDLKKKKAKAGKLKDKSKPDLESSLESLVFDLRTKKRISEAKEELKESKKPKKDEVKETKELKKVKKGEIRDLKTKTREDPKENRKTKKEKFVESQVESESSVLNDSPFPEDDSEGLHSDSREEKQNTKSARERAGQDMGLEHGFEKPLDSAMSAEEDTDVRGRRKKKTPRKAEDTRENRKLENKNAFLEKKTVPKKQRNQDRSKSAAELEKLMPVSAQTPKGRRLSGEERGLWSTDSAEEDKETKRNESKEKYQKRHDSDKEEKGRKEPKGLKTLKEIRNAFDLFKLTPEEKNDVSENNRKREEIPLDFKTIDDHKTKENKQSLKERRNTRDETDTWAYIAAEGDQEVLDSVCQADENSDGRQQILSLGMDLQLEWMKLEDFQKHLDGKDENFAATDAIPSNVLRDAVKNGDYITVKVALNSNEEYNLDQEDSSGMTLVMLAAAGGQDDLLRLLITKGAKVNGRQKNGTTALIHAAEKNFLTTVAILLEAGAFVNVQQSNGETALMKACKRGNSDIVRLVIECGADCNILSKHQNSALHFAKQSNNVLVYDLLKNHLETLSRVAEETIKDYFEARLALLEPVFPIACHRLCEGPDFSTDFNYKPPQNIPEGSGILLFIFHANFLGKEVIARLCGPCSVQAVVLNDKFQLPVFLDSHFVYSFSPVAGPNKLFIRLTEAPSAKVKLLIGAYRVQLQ
Sequence of Ubiquitin carboxyl-terminal hydrolase 2 (Homo sapiens) (O75604 whole entry, looked up): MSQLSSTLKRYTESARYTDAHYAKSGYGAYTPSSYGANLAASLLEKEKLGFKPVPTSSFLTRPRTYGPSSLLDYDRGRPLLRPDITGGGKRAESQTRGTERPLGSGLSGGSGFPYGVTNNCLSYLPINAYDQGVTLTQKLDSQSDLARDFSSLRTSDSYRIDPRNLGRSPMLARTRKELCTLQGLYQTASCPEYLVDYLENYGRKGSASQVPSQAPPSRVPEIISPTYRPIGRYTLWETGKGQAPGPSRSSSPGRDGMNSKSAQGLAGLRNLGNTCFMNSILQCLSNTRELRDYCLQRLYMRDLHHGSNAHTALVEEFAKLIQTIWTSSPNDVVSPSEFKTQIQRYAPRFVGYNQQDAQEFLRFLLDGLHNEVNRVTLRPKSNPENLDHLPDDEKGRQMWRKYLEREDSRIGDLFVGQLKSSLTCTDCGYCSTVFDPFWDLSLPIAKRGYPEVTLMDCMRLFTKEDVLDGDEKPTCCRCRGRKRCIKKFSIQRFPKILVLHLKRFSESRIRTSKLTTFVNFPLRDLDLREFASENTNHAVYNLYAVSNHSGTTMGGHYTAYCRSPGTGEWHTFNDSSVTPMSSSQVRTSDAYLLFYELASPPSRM
Sequence of Thioredoxin reductase 1, cytoplasmic (Rattus norvegicus) (O89049 whole entry, looked up): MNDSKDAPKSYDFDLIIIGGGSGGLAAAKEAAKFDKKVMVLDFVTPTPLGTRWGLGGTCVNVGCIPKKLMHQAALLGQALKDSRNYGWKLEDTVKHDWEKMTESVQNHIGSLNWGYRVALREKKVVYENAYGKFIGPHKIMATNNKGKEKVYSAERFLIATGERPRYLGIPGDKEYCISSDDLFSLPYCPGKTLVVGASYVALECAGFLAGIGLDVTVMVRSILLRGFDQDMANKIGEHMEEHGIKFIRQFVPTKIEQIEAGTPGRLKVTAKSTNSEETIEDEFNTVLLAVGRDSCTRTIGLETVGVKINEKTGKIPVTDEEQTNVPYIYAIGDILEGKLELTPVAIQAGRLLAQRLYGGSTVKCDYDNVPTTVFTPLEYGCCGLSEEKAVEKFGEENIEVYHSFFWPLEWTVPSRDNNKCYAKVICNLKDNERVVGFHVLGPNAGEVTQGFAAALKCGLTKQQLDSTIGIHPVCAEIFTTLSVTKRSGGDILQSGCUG
Sequence of Methanococcus maripaludis chaperonin (MmCpn) (Q6LX38 1-543): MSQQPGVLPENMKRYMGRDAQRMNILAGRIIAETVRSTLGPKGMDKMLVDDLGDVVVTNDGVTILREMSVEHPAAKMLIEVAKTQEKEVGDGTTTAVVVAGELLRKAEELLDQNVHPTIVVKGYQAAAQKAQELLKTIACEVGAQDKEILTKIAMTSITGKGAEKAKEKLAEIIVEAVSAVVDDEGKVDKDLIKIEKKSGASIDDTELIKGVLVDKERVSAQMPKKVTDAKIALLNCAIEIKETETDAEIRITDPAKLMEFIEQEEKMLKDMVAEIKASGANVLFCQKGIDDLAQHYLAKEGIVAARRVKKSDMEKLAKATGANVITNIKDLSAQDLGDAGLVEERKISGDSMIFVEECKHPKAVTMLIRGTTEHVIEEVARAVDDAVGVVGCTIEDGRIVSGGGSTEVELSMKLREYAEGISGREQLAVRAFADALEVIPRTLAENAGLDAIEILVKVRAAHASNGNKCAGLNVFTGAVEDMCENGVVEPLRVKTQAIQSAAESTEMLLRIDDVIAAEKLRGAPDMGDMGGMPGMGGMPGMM
Sequence of Chromobox protein homolog 1 (Homo sapiens) (P83916 whole entry, looked up): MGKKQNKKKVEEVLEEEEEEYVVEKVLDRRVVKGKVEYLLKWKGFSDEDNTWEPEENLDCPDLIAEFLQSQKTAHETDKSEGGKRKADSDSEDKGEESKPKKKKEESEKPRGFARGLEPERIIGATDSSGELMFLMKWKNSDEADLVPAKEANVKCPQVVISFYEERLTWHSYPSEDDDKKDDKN

Cc1cc([C@@H]2CCCN2C)on1
inactive: [1] | [2] | [3] | [4] | [5] | [6] | [7] | [8] | [9] | [10] | [11] | [12] | [13]

C[N+]1(C)CCc2cc3c(cc2[C@H]1[C@@H]1OC(=O)c2c1ccc1c2OCO1)OCO3
inactive: [1] | [2] | [3] | [4] | [5] | [6] | [7] | [8] | [9] | [10] | [11] | [12] | [13]

COc1ccc2c(c1)[C@@]13CCCC[C@H]1[C@@H](C2)NCC3
inactive: [1] | [14] | [2] | [3] | [4] | [6] | [15] | [16] | [7] | [8] | [9] | [10] | [11] | [12] | [17] | [13]

CCNC(=O)[C@H]1O[C@@H](n2cnc3c(N)ncnc32)[C@H](O)[C@@H]1O
inactive: [1] | [2] | [3] | [4] | [6] | [15] | [7] | [8] | [9] | [10] | [12] | [13]

CCCN(CCC)CCc1c[nH]c2ccc(C(N)=O)cc12
inactive: [1] | [14] | [2] | [3] | [4] | [5] | [6] | [15] | [16] | [18] | [7] | [8] | [9] | [10] | [11] | [12] | [19] | [17] | [13]

CCN1C[C@@]2(COC)C3[C@@H](OC)C4[C@@H]1C3([C@@H]1C[C@]3(O)[C@H](OC(=O)c5ccccc5)[C@@H]1[C@]4(OC(C)=O)[C@@H](O)[C@@H]3OC)[C@H](OC)C[C@H]2O
inactive: [1] | [2] | [3] | [4] | [5] | [6] | [15] | [7] | [8] | [9] | [10] | [11] | [12]

N=C(N)c1ccc(CS(=O)(=O)F)cc1
inactive: [1] | [2] | [3] | [4] | [5] | [6] | [15] | [7] | [8] | [9] | [10] | [11] | [12] | [13]
